# From PubChem BioAssay
# IMPase cell inh: membrane-permeable compound that blocks inositol monophosphatase | P97697 | CHO-M1 cells, IP1 accumulation, HTRF TR-FRET ratio | inhibition (IP1 accumulation), % at 46.1 µM | 120,000 tested, under 10 active | AID 901; active = well fitted curve in the direction sought with a large enough effect in the signal ratio, not every such curve was filed as active; inconclusive = small, poorly fitted or top-dose-only effect, or a change in a side signal; inactive = no such curve, though single readings can be large or run the other way; the % refers to the signal ratio;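 note: cells stimulated with carbachol in lithium chloride buffer; plate controls were DMSO basal wells for no effect and reference inhibitor wells for full effect; higher means more IMPase inhibition seen as more IP1 and lower FRET ratio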
# Target sequence (P97697 whole entry, looked up): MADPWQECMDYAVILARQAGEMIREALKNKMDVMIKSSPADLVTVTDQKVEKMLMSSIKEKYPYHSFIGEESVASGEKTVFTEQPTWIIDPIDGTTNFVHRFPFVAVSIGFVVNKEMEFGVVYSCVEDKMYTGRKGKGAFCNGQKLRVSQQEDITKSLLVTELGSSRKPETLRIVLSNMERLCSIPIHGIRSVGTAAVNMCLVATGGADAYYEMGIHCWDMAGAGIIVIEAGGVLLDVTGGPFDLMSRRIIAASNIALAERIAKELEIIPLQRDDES
#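 Measured: the HTRF emission ratio (665/620 nm) plus the 620 nm donor channel, each fitted to the Hill equation to give AC50. Cells were CHO-M1 given compounds up to 46 uM and a 30 min carbachol stimulation at 37C.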
# ALOX12 inhib: blocks human 12-lipoxygenase activity | purified 12-hLO, xylenol orange hydroperoxide absorbance | Potency, µM (doses to about 57.1 µM), inactives show at the top dose activity change, negative = inhibition, most hits filed as inhibitors | actives 0.12% (n = 150,000) | P18054 | AID 1452; note: potency is the fitted concentration of half-maximal effect; nearly all actives have a fitted effect of over 55% in size
#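 150 nM 12hLO, 25 mM Hepes pH 7.0 + 0.01% Triton X-100; cpd preinc 15 min RT; 40 uM arachidonic acid, 30 min RT; Fe-XO 30 min; A573/A405 ratio as read-out.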
# IMPase Li inh: IMPase inhibition in cells with lithium potentiation | CHO-M1 cells, IP1 TR-FRET (IP-One), carbachol + lithium | Potency, µM (titrated, usually from 59.4 µM), without a hit: at the top dose activity, negative = IMPase inhibition, actives largely listed as inhibitors | actives 0.35% (n = 210,000);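 note: IP1 builds up when IMPase is blocked and the TR-FRET signal falls; potency is the fitted concentration of half-maximal effect; plate controls were basal vehicle for no effect and high inhibitor control for full effect; nearly all actives have a fitted effect of over 50% in size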
#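 Concentration–response in CHO-M1 cells, lithium-potentiated; 30 min at 37C. IP1 detected by competitive TR-FRET after 10 min lysis at RT. Hill-fitted AC50.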
# ALOX15B inhib: 15-hLO-2 (ALOX15B) enzyme inhibition; O15296; purified 15hLO-2, xylenol orange hydroperoxide absorbance; Potency, µM (doses to about 57.1 µM), inactives show at the highest dose activity change, negative = inhibition, hits mostly inhibitors; actives 0.56% (n = 110,000); note: potency is the fitted concentration of half-maximal effect; nearly all actives have a fitted effect of over 60% in size
#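 Purified human 15hLO-2 (50 nM) preincubated 15 min with compound, then 45 uM arachidonic acid for 90 min at RT in 25 mM Hepes pH 7.5, 0.01% Triton X-100. Hydroperoxide detected by Fe-xylenol orange; 573/405 nm absorbance ratio.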
# HPGD block: blocks human HPGD enzyme activity; purified HPGD, NADH fluorescence kinetic, PGE2 substrate; Potency, µM, without a hit: at the top dose activity change, negative = inhibition, hits mostly inhibitors; actives 4.3% (n = 150,000); AID 894; active = well fitted inhibition curve with a large enough effect, not every such curve was filed as active; inconclusive = small, poorly fitted or top-dose-only effect, or another doubt; inactive = no such curve, though single readings can be large or run the other way; note: potency is the fitted concentration of half-maximal effect
# Target sequence (P15428 whole entry, looked up): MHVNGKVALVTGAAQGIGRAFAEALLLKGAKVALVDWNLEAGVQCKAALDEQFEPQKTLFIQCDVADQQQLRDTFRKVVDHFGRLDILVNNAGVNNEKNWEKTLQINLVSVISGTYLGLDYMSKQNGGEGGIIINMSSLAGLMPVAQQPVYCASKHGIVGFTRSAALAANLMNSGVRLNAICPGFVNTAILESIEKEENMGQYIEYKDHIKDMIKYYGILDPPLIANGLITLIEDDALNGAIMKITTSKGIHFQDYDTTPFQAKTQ
#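 NADH formation kinetics: reaction with 30 uM PGE2 and 1 mM NAD+ (final), 20 nM enzyme, Tris-HCl pH 8 with Tween 20, after 15 min compound preincubation at room temperature. Fluorescence change, last versus first of five reads.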
# PNC inhibitor: inhibitors of perinucleolar compartment assembly; activity change (PNC), negative = inhibition, % at 10 µM; PC3M PTB-GFP, PNC prevalence imaging, 16 h; active compounds read low; actives 3.1% (n = 140,000);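 active = readout at or below -70, meaning at least 70% loss of cells showing the perinucleolar compartment, a nuclear body marking cancer cells; inconclusive = readout between -30 and a set limit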;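 note: plate controls were DMSO wells for no effect and camptothecin positive control wells for full effect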
#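 PC3M cells stably expressing PTB-GFP, 750–1000 cells/well, treated 16 h at 37 °C with compound (23 nl of library stock), in duplicate. After paraformaldehyde fixation and Hoechst stain, imaged at 20x; PNC prevalence scored by image analysis.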
# Numbers without * were called inactive; ? = inconclusive; . = not tested or not shown; [ ] = another dose, or the depositor's remark. Sampled rows, rich in hits. Any-hit rate of the full collection: about 5.3%. Unless noted, calls come from the whole dose curve; as a rule, active = well fitted curve in the direction sought with a large enough effect; inconclusive = small, poorly fitted or top-dose-only effect, or another doubt; inactive = no such curve, though single readings can be large; an effect the other way counts as inactive or inconclusive. Unless noted, % is set by controls: 0 for no effect and ±100 for the full control effect.
SMILES,IMPase cell inh,ALOX12 inhib,IMPase Li inh,ALOX15B inhib,HPGD block,PNC inhibitor
O=S(=O)(O)c1ccc(N=Nc2ccc3c(S(=O)(=O)O)cccc3c2O)c2ccccc12,.,1%[11.4 µM],9%,-3%[11.4 µM],-11%,.
COc1ccc(N2CCN(C(=O)c3cccc(Cn4cc(Cl)cn4)c3)CC2)cc1,34,-11%,1%[38.3 µM],-6%,-13%,-112*
CCC(=O)N1CCN(c2ccc(Cl)cc2NC(=O)Cc2ccc(Cl)cc2)CC1,17,-2%,15%[38.3 µM],4%,-9%,-82*
Nc1nc(Sc2ccc([N+](=O)[O-])c3nonc23)c2[nH]cnc2n1,.,-28%[11.4 µM],16%,?,1.3µM*,.
CNc1ccccc1,.,3%,12%,-6%,-10%,.
COc1ccc(C(=O)OCc2cc3cccc(C)c3[nH]c2=O)cc1,6,-5%,10µM*,-1%,-14%,-7
S=C(NCc1ccccn1)Nc1ccc(Cl)c(Cl)c1,-1,-14%,-6%[38.3 µM],?,16µM*,-28
CCOC(=O)C1(CCCc2ccccc2)CCN(C(=O)CCOC)CC1,.,.,2%,.,.,.
CNc1cccccc1=S,8,-20%,29%[38.3 µM],?,28µM*,5
Cc1ccc(C(C(=O)NC2CCCCC2)N2CCCC2)cc1 (stereo not drawn),?,-1%,25%,19%,-15%,-112*
O=C(O)CCCCn1c(SCc2cc(=O)n3cc(Cl)ccc3n2)nc2ccsc2c1=O,.,-5%,-5%,.,?,?
CC(=O)Nc1ccc(S(=O)(=O)NCc2ccc3c(c2)cc(C)n3C)cc1,3,4%,0%[38.3 µM],-2%,-5%,2
CCOc1cc2[nH]c(=O)n(CCCCC(=O)N3CCCCCC3)c(=O)c2cc1OCC,-4,1%,-1%,.,?,-100*
O=C(CSc1ccccn1)N/N=C/C=C/c1ccccc1,?,8%,-1%,.,20µM*,3
CC(NC(=O)CSc1nnc(CC(=O)Nc2ccc(Cl)c(Cl)c2)n1C)c1ccccc1 (stereo not drawn),-11,-9%,-3%[38.3 µM],?,28µM*,-12
O=C(COc1ccc(Cl)cc1)N1CCCCC1,13,6%,25%[38.3 µM],0%,25µM*,19
Cn1c(NC(=O)c2ccccc2)c(-c2ccccn2)c(=O)c2ccccc21,6,6%,22µM*,-4%,-13%,9
Cc1ccc(Cn2c(=O)c3c(nc4n3CCN4Cc3ccco3)n(C)c2=O)cc1,-2,-1%,2%,.,-16%,-100*
COc1cc(C2C(C#N)=C(N)Oc3cc(O)ccc32)cc(OC)c1OC (stereo not drawn),4,0%,2%[38.3 µM],-6%,-13%,-91*
NCCC[C@@H](CC(=O)N[C@@H]1CCNC[C@H]1C(=O)N[C@H](CC(=O)N[C@@H](CCC(=O)O)CC(=O)O)Cc1ccccc1)NC(=O)C[C@H](CO)NC(=O)[C@@H]1CCCC[C@H]1N,.,-1%,1%,.,-10%,.
Cn1c(=O)c2c(nc(SCC(=O)OCc3ccccc3)n2C)n(C)c1=O,-9,-2%,-8%[38.3 µM],-3%,3%,-96*
O=S(=O)(c1ccc(S(=O)(=O)N2CCOCC2)cc1)N1CCCC1,.,.,0%,.,.,.
O=C(O)C1Cc2ccccc2CN1C(=O)c1ccccc1Cl (stereo not drawn),-8,-6%,-17%[38.3 µM],11%,-4%,-18
O=C(N/N=C/c1ccc(O)cc1O)/C(=C/c1ccccc1)CCO,9,-14%,5%,.,-4%,39
COc1c(O)cccc1O,.,-2%,-2%,4%,-9%,.
COCC(=O)N1CCC2(CC1)CCN(C(c1ccccc1)c1ccccc1)CC2,.,2%,16%,2%,-5%,.
O=C(NC1CCCC1)c1ccc(CNc2c(N3CCOCC3)c(=O)c2=O)cc1,4,9%,-1%[38.3 µM],0%,7.9µM*,-8
COc1ccc(Br)cc1CNC(=O)Nc1cccs1,-1,-20%,40%[38.3 µM],?,-23%,?
